{
  "source": "PubChem BioAssay AID504441",
  "about": "(Broad Institute, 2011)",
  "note": "Among all 310,000 compounds or so, about 1,300 (0.42%) were called active. Rule as the data show it: active = inhibition above about 50%; inactive = the rest. Shown is part of a subset that was picked to be rich in actives.",
  "data": [
    {"molecular_target": "Dual specificity tyrosine-phosphorylation-regulated kinase 1A (Rattus norvegicus) (UniProt Q63470)", "test": "rat Dyrk1A kinase inhibitors, primary screen, biochemical, single point, plate reader (AID 504441);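 also: plate controls were vehicle with enzyme for no effect and no enzyme for full effect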", "settings": "ADP-Glo luminescence, NFATc1 peptide, at 12.5 µM, active compounds read high", "values": [
      {"smiles": "Cc1ccnc(NS(=O)(=O)c2ccc(NC(=O)c3oc4ccc(F)cc4c3C)cc2)n1", "inhibition": "1.02% (inactive)"},
      {"smiles": "CCOC(=O)Cn1c(=O)n(Cc2ccc(OC)cc2)c(=O)c2cccnc21", "inhibition": "2.78% (inactive)"},
      {"smiles": "CCOc1ccc(S(=O)(=O)N2CCN(C(=O)c3oc4ccccc4c3C)CC2)cc1", "inhibition": "3.49% (inactive)"},
      {"smiles": "COc1ccc(NC(=O)CCN2C(=O)/C(=C/c3ccc4c(c3)OCO4)SC2=S)cc1", "inhibition": "-2.32% (inactive)"},
      {"smiles": "O=C(OCCOc1ccccc1Cl)c1cc(S(=O)(=O)N2CCCCC2)ccc1N1CCOCC1", "inhibition": "-7.28% (inactive)"},
      {"smiles": "CN1C(c2ccc(F)cc2)=CS/C1=C(/C#N)c1nnc2n1-c1ccccc1SC2", "inhibition": "-1.31% (inactive)"},
      {"smiles": "O=C1C(Cl)=C(Oc2ccccc2)C(=O)c2ccccc21", "inhibition": "35.4% (inactive)"},
      {"smiles": "COc1cc2[nH]c(O)c(C=O)c2cc1OC", "inhibition": "3.93% (inactive)"},
      {"smiles": "CC1CN(c2nc(Nc3ccccc3)nc(N)c2[N+](=O)[O-])CC(C)O1", "note": "(stereo unspecified)", "inhibition": "42% (inactive)"},
      {"smiles": "O=C1CSC(=S)N1/N=C/c1ccc(O)c([N+](=O)[O-])c1", "inhibition": "90.8% (active)"},
      {"smiles": "COc1ccccc1C(=O)c1ccccc1C(=O)c1ccccc1", "inhibition": "1.1% (inactive)"},
      {"smiles": "O=C(O)c1cc(Cl)c(Cl)cc1C(=O)Nc1cccc2ncccc12", "inhibition": "31.9% (inactive)"},
      {"smiles": "CC(=O)Nc1cccc(-c2cnc3ccccc3n2)c1", "inhibition": "50.4% (active)"},
      {"smiles": "COc1ccc(N=C2C=CC(=O)O2)cc1", "inhibition": "7.98% (inactive)"},
      {"smiles": "Cc1ccc(-n2c(C)cc(/C=N/Nc3ccc([N+](=O)[O-])cn3)c2C)c(C)c1", "inhibition": "-4.85% (inactive)"},
      {"smiles": "Cc1noc(C)c1-c1ccc2ncnc(NC(C)c3ccco3)c2c1", "note": "(stereo unspecified)", "inhibition": "58% (active)"},
      {"smiles": "CC(C)c1ccc(/C=C/C(=O)NNC(=O)c2cccnc2)cc1", "inhibition": "11.1% (inactive)"},
      {"smiles": "O=C(NCC1CCCCC1)NCC1CCCCC1", "inhibition": "7.91% (inactive)"},
      {"smiles": "NC(=O)c1ncn([C@@H]2O[C@H](CN=C3NS(=O)(=O)c4ccccc43)[C@@H](O)[C@H]2O)n1", "inhibition": "3.02% (inactive)"},
      {"smiles": "CC(=O)Nc1cccc(-c2csc(Nc3cccc(C)n3)n2)c1", "inhibition": "9.85% (inactive)"},
      {"smiles": "C[C@@H]1O[C@@H](OC[C@H]2O[C@@H](Oc3c(-c4ccc(O)cc4)oc4cc(O)cc(O)c4c3=O)[C@H](O)[C@@H](O)[C@@H]2O)[C@H](O)[C@H](O)[C@H]1O", "inhibition": "66.5% (active)"},
      {"smiles": "COc1ccc2oc(N)nc2c1", "inhibition": "7.05% (inactive)"},
      {"smiles": "O=C(NCC1(N2CCCCC2)CCCCC1)c1cccc(S(=O)(=O)Nc2ccccc2Cl)c1", "inhibition": "-5.86% (inactive)"},
      {"smiles": "COc1cc(O)c2c(=O)c3c(O)c(O)ccc3oc2c1OC", "inhibition": "50.1% (active)"},
      {"smiles": "COCCN(C(=O)C(C)N1C(=O)c2ccccc2C1=O)c1c(N)n(CC(C)C)c(=O)[nH]c1=O", "note": "(stereo unspecified)", "inhibition": "-2.22% (inactive)"},
      {"smiles": "CCOc1cc(/C=C2\\SC(N3CCCCC3)=NC2=O)ccc1O", "inhibition": "62.2% (active)"},
      {"smiles": "COc1ccc(S(=O)(=O)N(C)C[C@@H]2Oc3ccc(NC(=O)Nc4c(C)noc4C)cc3C(=O)N([C@H](C)CO)C[C@@H]2C)cc1", "inhibition": "1.82% (inactive)"},
      {"smiles": "O=C(NN=CC=Cc1ccccc1)C(O)C(O)C(=O)NN=CC=Cc1ccccc1", "note": "(stereo unspecified)", "inhibition": "1.04% (inactive)"},
      {"smiles": "CN(C(=O)c1cccc(NC(=O)Cc2ccc(NC(=O)C3CCCN(C(=O)C4CCCC4)C3)cc2)c1)C1CCC1", "note": "(stereo unspecified)", "inhibition": "2.93% (inactive)"},
      {"smiles": "C[C@H]1CN([C@@H](C)CO)C(=O)Cc2cc(NC(=O)Cc3ccccc3)ccc2O[C@H]1CN(C)S(=O)(=O)c1cccs1", "inhibition": "-0.989% (inactive)"},
      {"smiles": "O=[N+]([O-])c1ccccc1/C=N/n1c(COc2ccccc2)n[nH]c1=S", "inhibition": "-1.54% (inactive)"},
      {"smiles": "CC(C)Cn1cnc2c(SCc3ccc(Cl)cc3)nc(N)nc21", "inhibition": "7.52% (inactive)"},
      {"smiles": "CC(=O)C1C(c2cccc(Oc3ccccc3)c2)NC(=O)NC1(O)C(F)(F)F", "note": "(stereo unspecified)", "inhibition": "-5.37% (inactive)"},
      {"smiles": "NC(=O)C1(N2CCCC2)CCN(Cc2ccccc2)CC1", "inhibition": "-3.22% (inactive)"},
      {"smiles": "O=[N+]([O-])c1ccc(NCCCN2CCOCC2)c(Cl)c1", "inhibition": "0.781% (inactive)"},
      {"smiles": "COC(=O)C1=C(C)N(Cc2ccccc2)C(=NCCCOC(C)C)N[C@H]1c1ccccc1", "inhibition": "-6.8% (inactive)"},
      {"smiles": "CCOC(=O)COc1cc(OCC(=O)OCC)c2c(=O)cc(-c3ccccc3)oc2c1", "inhibition": "0.414% (inactive)"},
      {"smiles": "COC[C@@H]1NS(=O)(=O)c2ccc(Br)cc2O[C@H]1c1ccccc1", "inhibition": "7.26% (inactive)"},
      {"smiles": "Oc1ccccc1/C=N/n1c(-c2cccs2)n[nH]c1=S", "inhibition": "-4.73% (inactive)"},
      {"smiles": "CN(C)C(=S)N=c1ssc(=S)n1Cc1ccco1", "inhibition": "0.385% (inactive)"},
      {"smiles": "C=C(C)Cn1c(N2CCN(CC)CC2)nc2c1c(=O)[nH]c(=O)n2C", "inhibition": "55.9% (active)"},
      {"smiles": "CC(=O)Nc1cccc(Nc2nc(-c3cccs3)nc3ccccc23)c1", "inhibition": "26.8% (inactive)"},
      {"smiles": "O=C(Nc1c(Br)cc2c(c1Br)Cc1cc([N+](=O)[O-])ccc1-2)C(Cl)Cl", "inhibition": "-6.68% (inactive)"},
      {"smiles": "NC(=O)C1CCN(C(=O)c2cc(S(=O)(=O)N3CCN(c4ccccc4)CC3)ccc2Cl)CC1", "inhibition": "8.45% (inactive)"},
      {"smiles": "Cc1cc(/C=N/Nc2ccc([N+](=O)[O-])cn2)c(C)n1-c1cccc(C(=O)O)c1", "inhibition": "50.2% (active)"},
      {"smiles": "Cc1ccnc(NS(=O)(=O)c2ccc(NC(=O)c3oc4ccccc4c3C)cc2)n1", "inhibition": "28.5% (inactive)"}
    ]}
  ]
}
